This is an account of results in article PMC5540273 (PLoS ONE, 2017).

Test systems include ERN1; FER; FES; FGFR1; FGFR2; FGFR3; FGFR4; FGR; FLT1.
Common to all, as to settings: concentration: 1 μM, replicates: in singlicate, n = 1
For a further assay, the system named is T1, FAK.
T1 construct: gene PTK2

Several values for one entry are separate records, joined by “and”; a condition that tells them apart may be missing. Identical values can stand only once. Like-named read-outs stand apart in the source and are kept apart here.
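Further: KINOMEscan kinase panel screen.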

Regarding `NCCNS(=O)(=O)c1ccc(-c2ccnc3[nH]ccc23)cc1` [GSK977617], the “%Inh” value in the assay on ERN1 (1 µM) is 31% and 6%; with FAK (1 µM) it was 5% and 0%; in the assay on FER (1 µM), 53% and 22%; in the assay with FES (1 µM) it was 11% and 0%; with FGFR1 (1 µM), 57% and 38%; with FGFR2 (1 µM), 6% and 0%. Moreover, the “%Inh” value was 6% and 10% in the assay with FGFR3 (1 µM); 11% and 6% in the assay with FGFR4 (1 µM); 31% and 11% in the assay with FGR (1 µM); 60% and 33% with FLT1 (1 µM).
Take `NS(=O)(=O)c1cccc(-c2ccc3nccc(-c4cccc(S(N)(=O)=O)c4)c3c2)c1` [GW867253]: the “%Inh” value in the assay with ERN1 worked out at 39%; in the assay on FAK it was 0%; in the assay with FER, 0%; in the assay on FES, 0%; with FGFR1, 11%; in the assay with FGFR2 it was 0%. The “%Inh” value with FGFR3, in the assay with FGFR4, with FGR and with FLT1 was 0% in each case.
Consider `O=c1cc(N2CCOCC2)nc2n(Cc3cccc4ccccc34)ccn12` [GSK2333389], for which the “%Inh” value amounted to 10% in the assay with ERN1; 1% in the assay on FAK; 1% in the assay with FER; 0% in the assay with FES; 4% with FGFR1; 0% in the assay with FGFR2. The “%Inh” value is given as 7% in the assay with FGFR3, 0% in the assay with FGFR4, 9% in the assay on FGR and 30% in the assay with FLT1.
Take `O=C(Nc1n[nH]c2cc(-c3cccc(F)c3)ccc12)C1CC1` [SB-735464]: the “%Inh” value is listed as 12% in the assay with ERN1; 3% with FAK; 1% in the assay on FER; 34% in the assay with FES; 0% in the assay on FGFR1; 0% in the assay with FGFR2. Further, the “%Inh” value is 0% with FGFR3, 0% in the assay with FGFR4, 33% with FGR and 0% in the assay with FLT1.
As to `CC(=O)Nc1ccc(COc2ccc(Nc3ccnc4cc(-c5ccccn5)ccc34)cc2)cc1.Cl` [GW440148], the “%Inh” value was 17% in the assay on ERN1; 1% in the assay with FAK; 0% with FER; 13% in the assay on FES; 0% in the assay with FGFR1; 0% with FGFR2. The “%Inh” value came out at 14% in the assay on FGFR3, 0% with FGFR4, 36% in the assay on FGR and 99.2% in the assay with FLT1.
With `CC(C)Oc1ccc2c(-c3ccnc(Nc4ccc(N5CCN(C)CC5)cc4)n3)cnn2n1` [GW696155], the “%Inh” value in the assay with ERN1 was determined as 62%; in the assay with FAK, 0%; in the assay on FER, 22%; in the assay with FES it was 15%; with FGFR1 it was 15%; in the assay with FGFR2 it was 1%. The “%Inh” value in the assay with FGFR3 is recorded as 12%; in the assay on FGFR4, 0%; in the assay with FGR, 57%; with FLT1, 59%.
For `COc1cc2c(cc1OC[C@@H](O)CO)ncc1c3ccc(C#N)cc3[nH]c21`, the “%Inh” value in the assay on ERN1 is 0%; in the assay on FAK, 0%; with FER it was 0%; in the assay on FES it was 8%; in the assay on FGFR1, 0%; in the assay with FGFR2, 0%. Besides, the “%Inh” value with FGFR3 was found to be 0%; with FGFR4 it was 0%; with FGR, 30%; with FLT1, 0%.
For `Cc1c(Cn2c(C)nn3c(=O)cc(N4CCOC(C)C4)nc23)cccc1C(F)(F)F` (stereo not shown) [GSK2344444], the “%Inh” value with ERN1 was determined as 24%; in the assay on FAK, 0%; in the assay on FER, 25%; in the assay with FES, 0%; in the assay with FGFR1 it was 3%; in the assay on FGFR2, 0%. The “%Inh” value with FGFR3 was 4%; in the assay on FGFR4, 0%; with FGR, 0%; in the assay on FLT1 it was 25%.
Consider `COc1cc2c(cc1OCCN1CCN(C)CC1)ncc1c3ccc(C#N)cc3[nH]c21`, for which the “%Inh” value was 0% in the assay with ERN1; 27% in the assay with FAK; 3% in the assay with FER; 0% in the assay on FES; 0% with FGFR1; 7% with FGFR2. The “%Inh” value turned out to be 0% in the assay with FGFR3, 22% in the assay with FGFR4, 0% in the assay on FGR and 14% in the assay with FLT1.
`CN(C(=O)c1ccc(-c2cc(-c3c[nH]nc3-c3ccccn3)ccn2)cc1)C1CCOCC1` [GW810083]: the “%Inh” value amounted to 2% in the assay with ERN1; 0% in the assay on FAK; 0% with FER; 14% with FES; 4% with FGFR1; 0% in the assay with FGFR2. The “%Inh” value in the assay on FGFR3 was 0%; with FGFR4, 0%; with FGR, 0%; in the assay with FLT1, 41%.
On to `Cc1c2ccc(N(C)c3ccnc(Nc4cccc(S(N)(=O)=O)c4)n3)cc2nn1Cc1ccccc1.Cl.Cl` [GW787226], for which the “%Inh” value with ERN1 turned out to be 0%; in the assay on FAK, 0%; with FER, 63%; in the assay on FES it was 36%; in the assay with FGFR1, 65%; with FGFR2 it was 85%. Besides, the “%Inh” value in the assay on FGFR3 was 59%; in the assay with FGFR4 it was 19%; in the assay with FGR, 57%; in the assay with FLT1 it was 98.9%.
Turning to `N#Cc1c(N2CCOCC2)sc(-c2ccn[nH]2)c1-c1ccc(Cl)cc1`, the “%Inh” value in the assay with ERN1 turned out to be 4%; in the assay on FAK, 0%; in the assay on FER, 11%; in the assay on FES, 27%; in the assay with FGFR1, 7%; in the assay with FGFR2 it was 12%. The “%Inh” value with FGFR3 is on record as 0%; with FGFR4, 0%; in the assay with FGR, 22%; in the assay on FLT1 it was 0%.
On to `O=c1cc(N2CCOCC2)nc2n(Cc3cccc(C(F)(F)F)c3)ccn12` [GSK2297543], for which the “%Inh” value in the assay on ERN1 stood at 6%; with FAK it was 0%; with FER, 34%; in the assay with FES, 0%; in the assay with FGFR1 it was 11%; in the assay on FGFR2 it was 0%. For the same molecule, the “%Inh” value in the assay on FGFR3 stood at 19%; in the assay on FGFR4, 1%; in the assay on FGR, 17%; with FLT1 it was 17%.
With `Cl.Oc1cccc(Nc2ccnc3cc(-c4ccncc4)ccc23)c1` [GW494601], the “%Inh” value is 21% with ERN1; 0% in the assay on FAK; 23% in the assay with FER; 0% in the assay on FES; 59% in the assay on FGFR1; 0% in the assay with FGFR2. In addition, the “%Inh” value in the assay with FGFR3 is listed as 12%; in the assay on FGFR4, 12%; in the assay with FGR, 98.1%; with FLT1, 94.4%.
In the case of `O=c1cc(N2CCOCC2)nc2n(Cc3cccc(F)c3)ccn12` [GSK2297430], the “%Inh” value in the assay on ERN1 turned out to be 0%; in the assay with FAK, 0%; in the assay on FER it was 24%; in the assay on FES it was 9%; with FGFR1, 6%; with FGFR2, 0%. The “%Inh” value in the assay with FGFR3 is on record as 14%; with FGFR4, 1%; in the assay with FGR, 32%; in the assay on FLT1 it was 42%.
As for `Cn1ccc2ncnc(Oc3ccc(NC(=O)Nc4ccncc4)c(Cl)c3)c21`, the “%Inh” value with ERN1, in the assay on FAK, in the assay on FER, with FES, with FGFR1 and with FGFR2 was 0% in each case. Moreover, the “%Inh” value is on record as 0% in the assay on FGFR3, 0% with FGFR4, 5% with FGR and 0% in the assay on FLT1.
As for `Cc1nnc(-c2ccc(C)c(-c3ccc(C(=O)Nc4ccc(NS(C)(=O)=O)cc4)cc3)c2)o1` [GW702865], the “%Inh” value with ERN1 was 0%; with FAK it was 0%; in the assay with FER it was 4%; in the assay on FES, 0%; with FGFR1, 0%; in the assay with FGFR2, 0%. Besides, the “%Inh” value was determined as 11% in the assay on FGFR3, 0% with FGFR4, 24% with FGR and 25% with FLT1.
For `NS(=O)(=O)CCc1cccc(Nc2nccc(-c3c(-c4cccc(NC(=O)c5c(F)cccc5F)c4)nn4ccccc34)n2)c1` [GSK336735], the “%Inh” value in the assay with ERN1 is given as 21%; with FAK, 4%; in the assay on FER, 73%; with FES, 22%; with FGFR1 it was 44%; in the assay with FGFR2, 46%. For the same molecule, the “%Inh” value turned out to be 36% in the assay with FGFR3, 0% with FGFR4, 98.8% in the assay with FGR and 99.3% with FLT1.
Consider `CN1c2ccc(CNc3ccc(F)cc3)cc2-c2c(cnn2C)S1(=O)=O`, for which the “%Inh” value in the assay on ERN1 was 0%; in the assay with FER, 25%; in the assay on FES, 0%; in the assay on FGFR1 it was 0%; in the assay on FGFR2, 0%; in the assay on FGFR3 it was 0%. Moreover, the “%Inh” value with FGFR4 was found to be 9%; in the assay on FGR it was 0%; in the assay with FLT1, 0%.
On to `Cc1cccc(-c2nc(Nc3ccc4ncsc4c3)c3ccccc3n2)n1` [GW867588], for which the “%Inh” value with ERN1 worked out at 38%; with FAK, 3%; in the assay with FER, 0%; in the assay with FES, 13%; in the assay with FGFR1, 0%; in the assay on FGFR2, 0%. The “%Inh” value is recorded as 0% in the assay with FGFR3, 0% with FGFR4, 17% with FGR and 0% in the assay on FLT1.
